High-throughput results from PubChem.
An excerpt weighted towards active compounds, which were near 1.4% of everything screened.
A3A deaminase = human APOBEC3A DNA deaminase inhibition. inhibition, % at 20 µM. actives 0.41% (n = 330,000). recombinant A3A, FAM/TAMRA ssDNA deamination fluorescence. P31941;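 active = at least 40% inhibition at 20 µM here, with at most 30% in a related deaminase screen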
LANA-H2B inh = blocks KSHV LANA binding to histone H2A/H2B; Q9QR71; cell-free LANA-H2A/H2B peptide, fluorescence polarization; inhibition, % (test concentration not listed); actives 0.6% (n = 320,000); AID 2629; in the data active = inhibition mostly above about 10%, no sharp cut-off; inactive = mostly below about 6.7%
HDAC3 inhib = blocks human histone deacetylase 3. O15379. recombinant HDAC3, fluorogenic peptide/trypsin coupled, fluorescence. inhibition, % at 8.3 µM. actives 0.15% (n = 320,000); in the data active = inhibition above about 26%, passing the limit was not always enough; inconclusive = no clear call, values can overlap the other calls
A3G deaminase = blocks human APOBEC3G single-stranded DNA deamination; Q9HC16; recombinant A3G, ssDNA deamination FAM/TAMRA fluorescence; inhibition, % at 20 µM; actives 0.28% (n = 330,000); AID 493012;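 active = inhibition of at least 40% at 20 µM, with no more than 30% in the related APOBEC3A deaminase screen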
A3A conf = APOBEC3A (human) deaminase inhibition, confirmed; recombinant A3A, ssDNA deaminase UDG fluorescence assay; shares compounds with A3A deaminase; inhibition, % at 20 µM; actives 63% (n = 1,400);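 active = inhibition reaching a set limit, 80% of the first screen's cutoff, at 20 µM in any replicate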
UDG A3A counter = inhibits UDG, flagging false APOBEC3A inhibitors; AID 504714; 1,000 tested, under 10 active; inhibition, % at 20 µM; shares compounds with A3A deaminase; UDG counterscreen, FAM/TAMRA uracil oligo fluorescence; call rule not given here
Large screens that a line does not name were inactive (follow-up assays come after a bar, where shown).

CCOC(=O)C1=C(C)N(C[C@@H]2CC[C@@H](Cc3ccc(-c4ccccc4)cc3)O2)C(=O)NC1c1cccc([N+](=O)[O-])c1 (stereo not given in full)	none (no result: LANA-H2B inh, HDAC3 inhib)
c1ccc(CNc2c3ccccc3nc3ccccc23)cc1	none
C/C(=N\Nc1ccc(Cl)c(C(=O)O)c1)c1cccs1	A3A deaminase 42 | A3A conf inactive
COC(=O)C1=C(C)N(CC2CC2)C(=NCc2cc(OC)c(OC)c(OC)c2)N[C@H]1c1ccccc1	A3A deaminase 47 | A3A conf 56 | UDG A3A counter inactive
COc1ccc(CN2CCN(C(=O)Cn3nc(C(=O)O)c4ccccc4c3=O)CC2)cc1F	none
O=C(Nc1cccc(S(=O)(=O)NC2=NCCC2)c1)c1cnc(Cl)c(Cl)c1	none
CC(C)N(C(=O)[C@H]1C[C@H](CC(=O)NCCN2CCOCC2)C(=O)N2CCc3c([nH]c4ccc(Cl)cc34)[C@]12C)C(C)C	none (no result: LANA-H2B inh, HDAC3 inhib)
CCN1C(=NCCCCO)N[C@@H](c2cccc(F)c2)C(C(=O)OC)=C1C	A3A deaminase 51 | A3A conf 58 | UDG A3A counter inactive
C=CCOc1ccc(/C(O)=C2/C(=O)C(=O)N(CCCN3CCOCC3)C2c2ccccc2)cc1 (stereo not given)	none
CCCCOc1ccc(NC(=O)CCSc2nccn2C)cc1	A3A deaminase 42 | A3A conf inactive
Nn1c(SCC(=O)Nc2ccc3c(c2)OCCO3)nnc1C(F)(F)F	A3A deaminase 61 | A3A conf inactive
CCOC(=O)c1c(/N=C/c2ccccc2O)sc2c1CCC2	A3A deaminase 98 | A3A conf inactive | UDG A3A counter inactive
CN1CCN(S(=O)(=O)c2ccc(C3CCCCC3)cc2)CC1	A3A deaminase 45 (no result: LANA-H2B inh, HDAC3 inhib) | A3A conf 50 | UDG A3A counter inactive
COc1ccc(C(CNC(=O)c2ccc(-c3cccc(C(F)(F)F)c3)o2)N2CCOCC2)cc1 (stereo not given)	none
N=C1/C(=C/c2ccc(Br)o2)C(=O)N=C2SC(CC(=O)N3CCCC3)=NN12	A3A deaminase 43 | A3A conf 45
CCOC(=O)C1(N(CC)CC)Sc2cc(C)ccc2NC1=O (stereo not given)	none
COc1ccccc1C(=O)N(Cc1ccccc1)c1ccc(C)cc1	none
Cn1c(=Nc2ccc(N3CCOCC3)cc2)ccc2ccccc21	A3A deaminase 54 | A3A conf inactive
O=C(Nc1ccc(NC(=O)C2CC2)cn1)c1ccccc1Cl	A3A deaminase 43 | A3A conf inactive | UDG A3A counter inactive
Cc1cc(C)nc(/N=C2/NC(=O)CS2)n1	A3A deaminase 64 | A3A conf inactive | UDG A3A counter inactive
CC[n+]1c(C)n(C)c2cc(S(=O)(=O)N(C)C)ccc21	A3A deaminase 82 | A3A conf 77 | UDG A3A counter inactive
COc1cc(C(=O)Nc2ccc(C(F)(F)F)cc2)ccc1OCC(=O)N1CCOCC1	none (no result: LANA-H2B inh, HDAC3 inhib)
O=S(=O)(c1ccc(F)c(Cl)c1)N1CCN(C/C=C/c2ccccc2)CC1	none
C[N+]1(CC(=O)OCCCc2ccccc2)CCOCC1	A3A deaminase 69 | A3A conf 92 | UDG A3A counter inactive
CCCc1n(CC(O)COCc2ccccc2)c2ccccc2[n+]1C (stereo not given)	A3A deaminase 58 | A3A conf 69 | UDG A3A counter inactive
O=C(CNC(=O)c1ccccc1F)NCC(c1cccs1)N1CCOCC1 (stereo not given)	none
CCN(C(=O)CN1CCC(C(=O)OC)CC1)c1c(N)n(Cc2ccccc2)c(=O)[nH]c1=O	none
O=C(CN1CCN(c2ccccc2O)CC1)Nc1cc(S(=O)(=O)N2CCCC2)ccc1Cl	none
COc1cc(C(N)=O)cc(Br)c1OC	A3A deaminase 44 | A3A conf 47 | UDG A3A counter inactive
CCN1CCN(c2ccc(S(=O)(=O)N3CCOCC3)cc2NC(=O)C(C)Oc2ccc(F)cc2)CC1 (stereo not given)	none
CC(C)(C)OC(=O)N1CC(O)CC1C(=O)OCC(=O)c1ccc(-c2ccccc2)cc1 (stereo not given)	A3A deaminase 83 | A3A conf 71 | UDG A3A counter inactive
C=CC[C@@H](CC(=O)N(CCO)Cc1ccccc1)C(=O)N[C@@H](COC(=O)[C@@H](CC=C)CC(=O)OC(C)(C)C)Cc1c[nH]c2ccccc12	none
CN1CCN(c2nc3ccccc3nc2C(C#N)S(=O)(=O)c2ccccc2)CC1 (stereo not given)	none
COc1ccc(NC(=S)NCCCN2CCN(C3CCCCC3)CC2)cc1	none
CC1=CN(S(=O)(=O)c2ccc(C)cc2)C[C@@H]2[C@H]3CC[C@H](C3)[C@H]12	none (no result: LANA-H2B inh, HDAC3 inhib)
O=c1/c(=C/c2ccccn2)sc2nc3ccccc3n12	none (no result: LANA-H2B inh, HDAC3 inhib)
O=C(CC1(O)C(=O)Nc2ccccc21)c1ccc2c(c1)OCO2 (stereo not given)	A3A deaminase 79 | A3A conf inactive | UDG A3A counter inactive
Cc1ccc(-c2c(C(=O)N/N=C/c3ccco3)nnn2-c2nonc2N)cc1	A3A deaminase 61 | A3A conf inactive
CCN(C[C@H]1N[C@@](CC)(C(=O)OC)[C@H]2C(=O)N(Cc3ccccc3)C(=O)[C@@H]12)C(=O)c1ccc(C(C)(C)C)cc1	none (no result: LANA-H2B inh, HDAC3 inhib)
CC(C)(C)OC(=O)N1CC(O)CC1C(=O)OCC(=O)c1ccc(Cl)cc1 (stereo not given)	A3A deaminase 42 | A3A conf inactive
C/C(=N/Nc1ccccc1C(=O)O)c1cccs1	none
O=C(CCc1ccccc1)Nc1ncn[nH]1	A3A deaminase 94 | A3A conf inactive | UDG A3A counter inactive
CCN1C(=NCCOC)N[C@@H](c2cccs2)C(C(=O)OC)=C1C	A3A deaminase 58 | A3A conf 67 | UDG A3A counter inactive
CC1(C(=O)N2CCC(CC3CC(c4cccc(Br)c4)=NO3)(C(=O)NCC3CCCCC3)CC2)CC1 (stereo not given)	none
CN(CC(=O)Nc1ccccc1Br)C(=O)c1sccc1-c1ccccc1	none
CC(C)c1ccc(NC(=O)C(c2ccccc2)N(Cc2ccco2)C(=O)CC2NC(=O)NC2=O)cc1 (stereo not given)	none
CCCc1n(CC(O)COC2CCCCC2)c2ccccc2[n+]1C (stereo not given)	A3A deaminase 56 | A3A conf 76 | UDG A3A counter inactive
N#Cc1ccccc1S(=O)(=O)N1CCN(C(=O)c2cc3c(s2)CCC3)CC1	A3A deaminase 51 (no result: LANA-H2B inh, HDAC3 inhib) | A3A conf 36 | UDG A3A counter inactive
CCN1CCN(CC(O)COCc2ccccc2)CC1 (stereo not given)	none
CN(C(=O)CSc1nncc2ccccc12)c1ccccc1	none
COc1ccc(C(=O)N2CCc3cc(OC)c(OC)cc3C2c2ccc(OC)c(OC)c2)cc1OC (stereo not given)	A3A deaminase 59 | A3A conf inactive | UDG A3A counter inactive
N#C/C(=C\c1ccc(Cl)cc1)c1nc(-c2ccco2)cs1	A3A deaminase 41 | A3A conf inactive
O=C(COC(=O)/C=C/c1ccco1)Nc1ncc(C(F)(F)F)cc1Cl	A3A deaminase 51 | A3A conf 50 | UDG A3A counter inactive
Cc1ccc(C2CC(=O)N3CN(c4ccc(Br)cc4)CSC3=C2C#N)o1 (stereo not given)	none
